Results on 24 targets are retold here after the supplement of paper PMC10849652.

Targets with a hit are over-represented here; the source holds about 7,900 in all. About 0.6% of all pairs of compound and target were hits.

Chain of UniProt P25208 (P25208 whole entry, looked up): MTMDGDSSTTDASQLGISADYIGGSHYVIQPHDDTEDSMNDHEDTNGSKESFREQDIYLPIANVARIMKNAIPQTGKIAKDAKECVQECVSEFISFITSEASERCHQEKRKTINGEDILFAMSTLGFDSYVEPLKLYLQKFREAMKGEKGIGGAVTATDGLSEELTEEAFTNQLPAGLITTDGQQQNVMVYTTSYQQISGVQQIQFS
Chain of UniProt Q8NI08 (Q8NI08 whole entry, looked up): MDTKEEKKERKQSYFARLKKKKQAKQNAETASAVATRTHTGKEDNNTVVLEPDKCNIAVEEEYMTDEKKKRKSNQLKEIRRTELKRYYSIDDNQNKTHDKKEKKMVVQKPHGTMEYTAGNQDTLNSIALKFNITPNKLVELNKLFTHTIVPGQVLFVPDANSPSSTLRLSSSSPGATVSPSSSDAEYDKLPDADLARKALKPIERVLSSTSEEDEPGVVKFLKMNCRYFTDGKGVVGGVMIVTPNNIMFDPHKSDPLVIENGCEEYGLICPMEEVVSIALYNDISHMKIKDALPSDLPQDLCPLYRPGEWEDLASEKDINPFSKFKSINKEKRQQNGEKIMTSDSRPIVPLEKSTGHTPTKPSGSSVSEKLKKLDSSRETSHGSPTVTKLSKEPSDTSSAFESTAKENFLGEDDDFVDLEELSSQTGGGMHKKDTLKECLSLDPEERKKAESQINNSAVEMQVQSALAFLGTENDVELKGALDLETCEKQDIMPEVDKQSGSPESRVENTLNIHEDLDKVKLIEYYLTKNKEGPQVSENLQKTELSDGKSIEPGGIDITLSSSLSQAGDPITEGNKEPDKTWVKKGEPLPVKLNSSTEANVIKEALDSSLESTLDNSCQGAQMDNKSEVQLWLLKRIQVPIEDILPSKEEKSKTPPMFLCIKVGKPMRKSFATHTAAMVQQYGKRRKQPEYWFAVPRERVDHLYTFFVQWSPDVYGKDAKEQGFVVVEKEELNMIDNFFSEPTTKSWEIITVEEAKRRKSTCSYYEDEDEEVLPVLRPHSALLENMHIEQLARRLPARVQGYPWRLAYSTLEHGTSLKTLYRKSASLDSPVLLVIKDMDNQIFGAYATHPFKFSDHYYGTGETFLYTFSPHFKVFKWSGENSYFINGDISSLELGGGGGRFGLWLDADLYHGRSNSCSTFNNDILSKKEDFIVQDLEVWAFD
Chain of UniProt Q99549 (Q99549 whole entry, looked up): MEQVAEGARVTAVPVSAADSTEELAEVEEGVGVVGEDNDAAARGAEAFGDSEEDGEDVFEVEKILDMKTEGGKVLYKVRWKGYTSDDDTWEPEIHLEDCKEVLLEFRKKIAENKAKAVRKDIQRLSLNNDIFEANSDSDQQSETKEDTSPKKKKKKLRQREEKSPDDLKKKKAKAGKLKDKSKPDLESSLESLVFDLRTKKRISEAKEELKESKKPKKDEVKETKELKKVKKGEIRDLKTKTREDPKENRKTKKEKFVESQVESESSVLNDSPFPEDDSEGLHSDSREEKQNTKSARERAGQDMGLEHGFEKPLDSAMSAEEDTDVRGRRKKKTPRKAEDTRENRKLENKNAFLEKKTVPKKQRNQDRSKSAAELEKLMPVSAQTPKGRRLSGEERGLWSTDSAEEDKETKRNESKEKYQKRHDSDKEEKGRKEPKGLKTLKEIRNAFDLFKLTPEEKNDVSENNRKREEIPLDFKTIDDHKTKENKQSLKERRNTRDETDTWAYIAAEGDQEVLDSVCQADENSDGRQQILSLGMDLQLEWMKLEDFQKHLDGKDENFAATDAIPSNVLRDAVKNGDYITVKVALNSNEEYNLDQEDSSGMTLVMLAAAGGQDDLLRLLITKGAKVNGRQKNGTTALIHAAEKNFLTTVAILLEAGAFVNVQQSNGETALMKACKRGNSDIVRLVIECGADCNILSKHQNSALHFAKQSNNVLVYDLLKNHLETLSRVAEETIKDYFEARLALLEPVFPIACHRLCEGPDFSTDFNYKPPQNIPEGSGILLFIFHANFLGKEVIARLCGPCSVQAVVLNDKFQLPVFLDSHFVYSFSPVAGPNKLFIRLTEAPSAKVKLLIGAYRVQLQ
Chain of UniProt Q9Y5B8 (Q9Y5B8 whole entry, looked up): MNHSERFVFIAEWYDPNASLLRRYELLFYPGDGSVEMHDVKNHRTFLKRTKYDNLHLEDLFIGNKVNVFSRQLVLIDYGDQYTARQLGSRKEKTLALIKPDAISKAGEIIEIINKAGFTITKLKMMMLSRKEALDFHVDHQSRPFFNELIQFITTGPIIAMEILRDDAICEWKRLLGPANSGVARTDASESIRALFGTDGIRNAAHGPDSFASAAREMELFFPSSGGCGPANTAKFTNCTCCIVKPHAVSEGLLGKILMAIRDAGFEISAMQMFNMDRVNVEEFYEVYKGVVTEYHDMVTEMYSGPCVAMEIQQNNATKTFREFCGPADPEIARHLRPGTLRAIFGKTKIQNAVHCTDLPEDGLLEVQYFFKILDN
Chain of UniProt O15118 (O15118 whole entry, looked up): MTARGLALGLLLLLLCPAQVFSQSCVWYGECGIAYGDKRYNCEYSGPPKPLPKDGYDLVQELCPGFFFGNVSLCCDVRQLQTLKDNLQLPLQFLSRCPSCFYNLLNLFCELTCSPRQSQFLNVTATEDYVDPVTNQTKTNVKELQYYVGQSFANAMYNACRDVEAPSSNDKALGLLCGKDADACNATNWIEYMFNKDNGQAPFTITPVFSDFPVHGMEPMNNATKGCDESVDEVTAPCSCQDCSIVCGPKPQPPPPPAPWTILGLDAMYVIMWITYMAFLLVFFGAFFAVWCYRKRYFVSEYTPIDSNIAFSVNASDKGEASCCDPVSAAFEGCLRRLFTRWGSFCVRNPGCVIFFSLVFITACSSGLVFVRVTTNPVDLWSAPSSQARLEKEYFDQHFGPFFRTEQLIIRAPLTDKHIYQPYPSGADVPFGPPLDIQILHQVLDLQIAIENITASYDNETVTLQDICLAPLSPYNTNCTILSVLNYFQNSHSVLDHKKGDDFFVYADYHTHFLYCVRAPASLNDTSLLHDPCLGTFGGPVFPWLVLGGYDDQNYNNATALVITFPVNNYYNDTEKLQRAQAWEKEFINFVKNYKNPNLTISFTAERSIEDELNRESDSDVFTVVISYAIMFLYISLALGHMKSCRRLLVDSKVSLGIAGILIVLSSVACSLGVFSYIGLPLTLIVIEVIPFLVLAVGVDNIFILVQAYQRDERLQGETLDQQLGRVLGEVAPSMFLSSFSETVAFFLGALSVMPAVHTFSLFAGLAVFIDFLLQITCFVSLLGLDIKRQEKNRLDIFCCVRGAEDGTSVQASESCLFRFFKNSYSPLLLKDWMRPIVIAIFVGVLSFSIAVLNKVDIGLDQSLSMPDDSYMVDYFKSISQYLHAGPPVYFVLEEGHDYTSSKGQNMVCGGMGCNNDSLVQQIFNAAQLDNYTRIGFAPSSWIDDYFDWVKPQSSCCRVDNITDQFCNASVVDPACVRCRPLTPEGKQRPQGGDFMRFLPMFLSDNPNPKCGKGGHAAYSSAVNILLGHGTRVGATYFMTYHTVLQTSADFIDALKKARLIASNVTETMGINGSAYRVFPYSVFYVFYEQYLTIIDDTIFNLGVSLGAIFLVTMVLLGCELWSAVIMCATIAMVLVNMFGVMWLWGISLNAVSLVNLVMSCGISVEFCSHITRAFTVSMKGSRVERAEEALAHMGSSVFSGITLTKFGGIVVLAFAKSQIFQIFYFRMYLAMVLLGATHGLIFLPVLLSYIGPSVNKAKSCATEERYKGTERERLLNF
Chain of UniProt Q6VY07 (Q6VY07 whole entry, looked up): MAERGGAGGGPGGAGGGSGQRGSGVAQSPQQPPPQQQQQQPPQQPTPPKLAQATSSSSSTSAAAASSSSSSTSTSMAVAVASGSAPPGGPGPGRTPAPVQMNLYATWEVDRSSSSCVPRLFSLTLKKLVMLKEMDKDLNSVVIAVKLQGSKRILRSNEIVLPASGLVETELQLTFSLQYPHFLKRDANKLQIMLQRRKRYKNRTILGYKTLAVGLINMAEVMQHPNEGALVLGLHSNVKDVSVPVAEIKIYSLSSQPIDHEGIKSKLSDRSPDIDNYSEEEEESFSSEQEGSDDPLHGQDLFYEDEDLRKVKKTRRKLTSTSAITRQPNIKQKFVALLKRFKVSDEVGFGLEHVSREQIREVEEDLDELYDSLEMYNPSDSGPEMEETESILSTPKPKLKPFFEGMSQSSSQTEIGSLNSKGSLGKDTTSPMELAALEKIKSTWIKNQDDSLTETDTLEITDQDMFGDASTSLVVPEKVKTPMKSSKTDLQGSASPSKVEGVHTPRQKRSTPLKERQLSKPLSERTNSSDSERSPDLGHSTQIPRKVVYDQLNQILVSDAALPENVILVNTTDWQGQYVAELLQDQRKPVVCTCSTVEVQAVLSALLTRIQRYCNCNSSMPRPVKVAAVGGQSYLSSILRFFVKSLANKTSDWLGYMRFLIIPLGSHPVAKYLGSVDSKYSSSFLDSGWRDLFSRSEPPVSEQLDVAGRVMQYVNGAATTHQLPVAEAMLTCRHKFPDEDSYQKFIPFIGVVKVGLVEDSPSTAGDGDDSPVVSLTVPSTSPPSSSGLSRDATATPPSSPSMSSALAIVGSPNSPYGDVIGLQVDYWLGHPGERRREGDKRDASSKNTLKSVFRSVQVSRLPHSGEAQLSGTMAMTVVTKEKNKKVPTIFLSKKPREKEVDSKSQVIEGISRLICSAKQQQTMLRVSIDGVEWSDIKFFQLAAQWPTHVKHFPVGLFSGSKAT
Chain of UniProt Q9BT67 (Q9BT67 whole entry, looked up): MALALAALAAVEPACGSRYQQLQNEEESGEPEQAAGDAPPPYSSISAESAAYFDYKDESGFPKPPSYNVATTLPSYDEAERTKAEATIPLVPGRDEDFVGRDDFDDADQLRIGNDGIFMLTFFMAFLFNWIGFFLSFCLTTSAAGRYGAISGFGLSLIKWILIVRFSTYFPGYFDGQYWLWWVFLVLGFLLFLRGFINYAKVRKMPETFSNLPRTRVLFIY
Chain of UniProt O75607 (O75607 whole entry, looked up): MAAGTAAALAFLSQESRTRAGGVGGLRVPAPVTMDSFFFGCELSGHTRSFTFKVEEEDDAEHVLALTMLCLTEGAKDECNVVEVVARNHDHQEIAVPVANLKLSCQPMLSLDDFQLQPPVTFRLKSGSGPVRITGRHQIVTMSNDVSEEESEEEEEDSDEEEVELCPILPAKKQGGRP

Compound in this assay: CC1=C(C=C(C=C1)NC(=O)C2=CC(=CC=C2)C(C)(C)C#N)NC3=CC4=C(C=C3)N=CN(C4=O)C
Description: log2 fold change, soluble protein after heating vs DMSO (PISA); higher = thermal stabilisation; K562 cells, 10 uM, 30 min; active = over 0.2 and 3.5 SD of the protein, either way, in both replicates (recomputed). In short, it runs like this:
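Aliquots of K562 cells (2×10^6 cells/mL) treated with 10 μM compound for 30 min were heated for 3 min over 48°C-58°C. After pooling and extraction in PBS with 0.5% NP-40 at 4°C, soluble protein from a 21,000xg, 90 min spin was quantified by TMTpro 16plex LC-MS/MS with channel sums equalised. Thermal stability is expressed against control samples, from duplicates, as a log2 fold change.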
Regarding NFYB (UniProt P25208), the log2 fold change was -0.012 (inactive). Regarding NME7 (UniProt Q9Y5B8), the log2 fold change is -0.008 (inactive). In the case of MPHOSPH8 isoform 2 (UniProt Q99549), the log2 fold change is -0.159 (inactive).

Regarding NPM3 (UniProt O75607), the log2 fold change was 0.003 (inactive).

Consider OAF (UniProt Q86UD1), for which the log2 fold change is -0.005 (inactive). Regarding MTFR1L (UniProt Q9H019), the log2 fold change was 0.082 (inactive). For the target NA, A0A2R8Y3M9, the log2 fold change was -0.126 (inactive). Take NME2P1 (UniProt O60361): the log2 fold change is 0.06 (inactive).

As for MON1A (UniProt Q86VX9), the log2 fold change is 0.055 (inactive).

NCOA7 (UniProt Q8NI08): the log2 fold change was 0.068 (inactive). As for NCK1 (UniProt P16333), the log2 fold change is 0.166 (inactive). PAFAH2 (UniProt Q99487): the log2 fold change is -0.09 (inactive). Consider NAT14 (UniProt Q8WUY8), for which the log2 fold change was 0.012 (inactive). In the case of NUMBL (UniProt Q9Y6R0) it was 0.011 (inactive). For NDFIP1 (UniProt Q9BT67), the log2 fold change is -0.366 (inactive). Take NA isoform 3 (UniProt Q4G0T1): the log2 fold change is -0.007 (inactive). With PACS1 (UniProt Q6VY07), the log2 fold change was -0.001 (inactive). With NPC1 (UniProt O15118), the log2 fold change is -0.018 (inactive).

Regarding MRPS21 (UniProt P82921), the log2 fold change was 0.015 (inactive). Consider MRPS16 (UniProt Q9Y3D3), for which the log2 fold change is 0.055 (inactive). On to NOP58 (UniProt Q9Y2X3), for which the log2 fold change is -0.055 (inactive). Consider MYLK (UniProt Q15746), for which the log2 fold change is 0.832 (active). For MLX (UniProt Q9UH92), the log2 fold change was 0.035 (inactive). As for OSBPL3 (UniProt Q9H4L5), the log2 fold change was 0.35 (inactive).
